Assay results reported in ChEMBL document CHEMBL3988442, “University of Dundee, Small-Polar-MMV Screening Library” (2021).

Target: AMP-activated protein kinase, AMPK (Homo sapiens) (UniProt P54646+O43741+P54619+Q9UGJ0+Q9Y478+Q13131+Q9UGI9)
Assay: AMP-dependent Kinase enzyme assay. An in vitro enzyme assay that detects ADP turnover that is directly proportional to AMPK activity. This uses naive AMPK that is activated during the assay with MK-8722
Assay type: functional
Set-up: scale not given: direction of the effect not stated beside the values
Settings: 30 µM

Row | Compound | Percent Effect [%]
1 | O=C1NCCN(CC2CCCCC2)C1CC(=O)N1CCc2n[nH]cc2C1 (stereo not given) | -8.97
2 | Cc1c(NC(=O)CN(C)S(C)(=O)=O)cccc1OC1CCCC1 | -0.429
3 | COc1ccc(N2CCN(C(=O)CCCc3cn[nH]c3)CC2=O)cc1 | -3.84
4 | CCN1CC2(CCN(CC3COCCO3)CC2)OC1=O (stereo not given) | -1.21
5 | O=C(NC1CC1)c1nc(Cn2c(C(F)F)nc3ccccc32)no1 | 10.9
6 | CCC(=O)N1CCC(c2ncc(C(=O)Nc3ccccc3)c(C)n2)C1 (stereo not given) | 8.33
7 | CCC(C)(CC(=O)OC)NCc1cc(C)on1 (stereo not given) | -1.46
8 | CCCC1(CO)CCCN(C(=O)CN2CCN(CC)CC2)C1 (stereo not given) | -3.5
9 | C=C(C)COc1cccc(CNCCc2nc(N)cc(O)n2)c1 | 3.76
10 | CC1CCN(c2ncc(-c3ccccc3F)c(-c3nccn3C)n2)CC1 | 15.2
11 | CSCC(C)(O)CNS(=O)(=O)c1cccc(Cl)c1 (stereo not given) | -5.75
12 | COC(=O)C(NC(=O)c1cc(F)cc(F)c1)c1cccnc1 (stereo not given) | 2.18
13 | O=S(=O)(c1cn[nH]c1)N1CCCC(O)(CN2CCOCC2)CC1 (stereo not given) | 13.3
14 | O=C(Nc1ccccn1)c1ccc(F)c(S(=O)(=O)NC2CC2)c1 | 1.7
15 | Cc1cc(NC(=O)C2CCN(c3ncccc3C#N)CC2)no1 | 4.93
16 | COC(=O)c1ccc(NC(=O)CCNCc2ccco2)cc1 | 2.04
17 | Cc1cc2ccccc2n1CCC(=O)N1CCCC(O)(CN(C)C)CC1 (stereo not given) | 0.58
18 | Cc1cc(=O)[nH]c(-n2nc(-c3cccs3)cc2N)n1 | -13.8
19 | CCN(CC1CCCO1)C(=O)NCCNC(=O)c1ccccc1F (stereo not given) | 1.37
20 | Cc1nc(COc2ccc(N(C)S(C)(=O)=O)cc2)sc1C | -7
